Laboratory results reported in PubChem BioAssay.
Activity calls are given as the source filed them.

How the values were obtained:
[1] = binders of probe aFSTL3 on microarray, primary screen, stem cell growth factor project, biochemical, small-molecule microarray, fluorescence 635/667 (AID 1064); conditions: higher = more signal;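 further: measures binding of the biotinylated anti-FSTL3 antibody to printed compounds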
[2] = binders from COS7 lysate, DM2A8 probe, primary screen, torsin A project, cell lysate, small-molecule microarray, fluorescence 635/667 (AID 1065); conditions: higher = more signal, COS7 lysate expressing mutant human TOR1A
[3] = binders of probe aFGF2 on microarray, primary screen, stem cell growth factor project, biochemical, small-molecule microarray, fluorescence 635/667 (AID 1067); conditions: higher = more signal;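 further: measures binding of biotinylated aFGF2 protein to printed compounds on slides; z-score merges feature fluorescence and signal-to-noise across triplicate slides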
[4] = binders of probe aFGF10 on microarray, primary screen, stem cell growth factor project, biochemical, small-molecule microarray, fluorescence 635/667 (AID 1071); conditions: higher = more signal;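 further: score merges 667 nm spot intensity and signal to noise from triplicate slides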
[5] = biological target: Neurogenic locus notch homolog protein 2 (Homo sapiens) (UniProt Q04721); test: Notch2 binders on small-molecule microarrays, primary screen, biochemical, small-molecule microarray, 635 nm fluorescence, stem cell growth factors (AID 1073); conditions: Notch2 binding, higher = more signal
[6] = biological target: Pro-neuregulin-1, membrane-bound isoform (Homo sapiens) (UniProt Q02297); test: NRG1 binders on small-molecule microarrays, primary screen, psychiatric disease protein project, biochemical, small-molecule microarray, fluorescence 635/667 (AID 1075); conditions: NRG1 binding, 635 nm fluorescence, higher = more signal;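 further: score combines 667 nm spot fluorescence with signal to noise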
[7] = test system: Neuregulin-1 EGF-like domain; test: binders of neuregulin-1 EGF-like domain, primary screen, biochemical, small-molecule microarray, 635 nm fluorescence (AID 1081); conditions: small-molecule microarray binding, higher = more signal;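 further: binding of the protein to compounds printed on small-molecule microarray slides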
[8] = FRG1 promoter luciferase signal modulators, primary screen, FRG1 inhibition for FSHD, cell-based, C2C12 myotubes, firefly/Renilla luciferase, luminescence (AID 1084); conditions: higher = more signal, called active from +8 up or from −8 down
[9] = binders of probe aFST on microarray, primary screen, stem cell growth factor project, biochemical, small-molecule microarray, fluorescence 635/667 (AID 1086); conditions: higher = more signal;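 further: score merges 667 nm fluorescence with signal-to-noise of each printed compound spot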
[10] = binders of probe aHhip on microarray, primary screen, stem cell growth factor project, biochemical, small-molecule microarray, fluorescence 635/667 (AID 1087); conditions: higher = more signal;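 further: score merges spot fluorescence at 667nm with spot signal to noise ratio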
[11] = test system: PRMT1 (protein arginine N-methyltransferase 1); test: PRMT1 binders on small-molecule microarrays, primary screen, biochemical, small-molecule microarray, 635 nm fluorescence (AID 1088); conditions: small-molecule microarray binding, higher = more signal;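 further: binding of Prmt1 protein to compounds spotted on small-molecule microarray slides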
[12] = yeast growth modulation, basal conditions, primary screen, YJM789 clinical isolate, OD600, 24 h (AID 1089);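 further: growth of clinical yeast isolate S. cerevisiae YJM 789 seeded 1000 cells per well; test concentration not given here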; conditions: S. cerevisiae YJM789 growth, higher = more signal, called active from +8 up or from −8 down
[13] = fission yeast growth modulation, primary screen, strain 972, OD600, 24 h, no modulator (AID 1090);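 further: basal condition with compound alone and no growth modifier present; test concentration not given here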; conditions: S. pombe 972 growth, higher = more signal, called active from +8 up or from −8 down
[14] = S. cerevisiae growth modulation with rapamycin, primary screen, strain BY4716, OD600, 96 h (AID 1091); conditions: higher = more signal, called active from +8 up or from −8 down; further: test concentration not given here
[15] = biological target: Torsin-1A-interacting protein 2 (Homo sapiens) (UniProt Q8NFQ8); test: LULL1 binders on small-molecule microarray, primary screen, cell lysate, human LULL1 lysate, 635/667 nm fluorescence (AID 1092); conditions: hLULL1 lysate binding, 635 nm fluorescence, higher = more signal;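 further: probe is lysate of COS7 cells overexpressing human LULL1; score merges per-feature 667 nm fluorescence with signal-to-noise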
[16] = E. coli growth modulation, two-sided OD650, primary screen, E. coli filamentation project, strain DRC41, 24 h (AID 1093); conditions: OD650, 24 h, higher = more signal, called active from +8 up or from −8 down;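 further: MC1000 strain lacking acrAB efflux and sulA so SOS filamentation is blocked; test concentration not given here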
[17] = small-molecule microarray binders of probe aLefty2, primary screen, biochemical, biotinylated probe, 635/667 nm fluorescence (AID 1094); conditions: higher = more signal;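 further: score merges spot fluorescence near 667 nm with spot signal-to-noise ratio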
[18] = test system: Noggin (protein binding on small-molecule microarray); test: Noggin binders on small-molecule microarray, primary screen, biochemical, 635/667 nm fluorescence (AID 1095); conditions: 635 nm fluorescence, higher = more signal;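 further: score merges 667 nm feature fluorescence with signal to noise over triplicate slides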
[19] = biological target: Neurogenic locus notch homolog protein 3 (Homo sapiens) (UniProt Q9UM47); test: NOTCH3 binders on small-molecule microarray, primary screen, biochemical, 635/667 nm fluorescence (AID 1096); conditions: NOTCH3 binding, 635 nm fluorescence, higher = more signal
[20] = small-molecule microarray binders of probe aEGFR, primary screen, biochemical, biotinylated probe, 635/667 nm fluorescence (AID 1097); conditions: higher = more signal;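 further: probe is a biotinylated anti-EGFR antibody binding compounds printed on slides; score combines fluorescence near 667 nm and signal to noise of each spot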

Chain of Pro-neuregulin-1, membrane-bound isoform (Homo sapiens) (Q02297 whole entry, looked up, the tested form may be a part, canonical isoform): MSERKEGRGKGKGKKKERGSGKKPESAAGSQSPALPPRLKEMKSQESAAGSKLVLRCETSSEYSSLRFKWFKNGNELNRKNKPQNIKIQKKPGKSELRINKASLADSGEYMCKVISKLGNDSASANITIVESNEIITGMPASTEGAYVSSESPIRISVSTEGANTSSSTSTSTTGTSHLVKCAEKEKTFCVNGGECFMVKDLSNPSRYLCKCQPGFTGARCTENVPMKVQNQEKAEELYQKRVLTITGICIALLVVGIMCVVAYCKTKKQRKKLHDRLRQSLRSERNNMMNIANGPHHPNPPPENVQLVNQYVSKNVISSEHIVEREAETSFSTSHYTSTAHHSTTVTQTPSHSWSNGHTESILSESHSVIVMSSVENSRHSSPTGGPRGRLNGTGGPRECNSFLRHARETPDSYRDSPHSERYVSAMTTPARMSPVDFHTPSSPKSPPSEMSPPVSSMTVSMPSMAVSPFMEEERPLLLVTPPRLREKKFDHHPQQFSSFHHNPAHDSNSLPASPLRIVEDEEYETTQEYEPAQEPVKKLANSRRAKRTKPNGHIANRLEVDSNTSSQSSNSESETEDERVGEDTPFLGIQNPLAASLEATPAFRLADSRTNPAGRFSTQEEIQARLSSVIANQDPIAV
Chain of Neurogenic locus notch homolog protein 2 (Homo sapiens) (Q04721 whole entry, looked up, canonical isoform): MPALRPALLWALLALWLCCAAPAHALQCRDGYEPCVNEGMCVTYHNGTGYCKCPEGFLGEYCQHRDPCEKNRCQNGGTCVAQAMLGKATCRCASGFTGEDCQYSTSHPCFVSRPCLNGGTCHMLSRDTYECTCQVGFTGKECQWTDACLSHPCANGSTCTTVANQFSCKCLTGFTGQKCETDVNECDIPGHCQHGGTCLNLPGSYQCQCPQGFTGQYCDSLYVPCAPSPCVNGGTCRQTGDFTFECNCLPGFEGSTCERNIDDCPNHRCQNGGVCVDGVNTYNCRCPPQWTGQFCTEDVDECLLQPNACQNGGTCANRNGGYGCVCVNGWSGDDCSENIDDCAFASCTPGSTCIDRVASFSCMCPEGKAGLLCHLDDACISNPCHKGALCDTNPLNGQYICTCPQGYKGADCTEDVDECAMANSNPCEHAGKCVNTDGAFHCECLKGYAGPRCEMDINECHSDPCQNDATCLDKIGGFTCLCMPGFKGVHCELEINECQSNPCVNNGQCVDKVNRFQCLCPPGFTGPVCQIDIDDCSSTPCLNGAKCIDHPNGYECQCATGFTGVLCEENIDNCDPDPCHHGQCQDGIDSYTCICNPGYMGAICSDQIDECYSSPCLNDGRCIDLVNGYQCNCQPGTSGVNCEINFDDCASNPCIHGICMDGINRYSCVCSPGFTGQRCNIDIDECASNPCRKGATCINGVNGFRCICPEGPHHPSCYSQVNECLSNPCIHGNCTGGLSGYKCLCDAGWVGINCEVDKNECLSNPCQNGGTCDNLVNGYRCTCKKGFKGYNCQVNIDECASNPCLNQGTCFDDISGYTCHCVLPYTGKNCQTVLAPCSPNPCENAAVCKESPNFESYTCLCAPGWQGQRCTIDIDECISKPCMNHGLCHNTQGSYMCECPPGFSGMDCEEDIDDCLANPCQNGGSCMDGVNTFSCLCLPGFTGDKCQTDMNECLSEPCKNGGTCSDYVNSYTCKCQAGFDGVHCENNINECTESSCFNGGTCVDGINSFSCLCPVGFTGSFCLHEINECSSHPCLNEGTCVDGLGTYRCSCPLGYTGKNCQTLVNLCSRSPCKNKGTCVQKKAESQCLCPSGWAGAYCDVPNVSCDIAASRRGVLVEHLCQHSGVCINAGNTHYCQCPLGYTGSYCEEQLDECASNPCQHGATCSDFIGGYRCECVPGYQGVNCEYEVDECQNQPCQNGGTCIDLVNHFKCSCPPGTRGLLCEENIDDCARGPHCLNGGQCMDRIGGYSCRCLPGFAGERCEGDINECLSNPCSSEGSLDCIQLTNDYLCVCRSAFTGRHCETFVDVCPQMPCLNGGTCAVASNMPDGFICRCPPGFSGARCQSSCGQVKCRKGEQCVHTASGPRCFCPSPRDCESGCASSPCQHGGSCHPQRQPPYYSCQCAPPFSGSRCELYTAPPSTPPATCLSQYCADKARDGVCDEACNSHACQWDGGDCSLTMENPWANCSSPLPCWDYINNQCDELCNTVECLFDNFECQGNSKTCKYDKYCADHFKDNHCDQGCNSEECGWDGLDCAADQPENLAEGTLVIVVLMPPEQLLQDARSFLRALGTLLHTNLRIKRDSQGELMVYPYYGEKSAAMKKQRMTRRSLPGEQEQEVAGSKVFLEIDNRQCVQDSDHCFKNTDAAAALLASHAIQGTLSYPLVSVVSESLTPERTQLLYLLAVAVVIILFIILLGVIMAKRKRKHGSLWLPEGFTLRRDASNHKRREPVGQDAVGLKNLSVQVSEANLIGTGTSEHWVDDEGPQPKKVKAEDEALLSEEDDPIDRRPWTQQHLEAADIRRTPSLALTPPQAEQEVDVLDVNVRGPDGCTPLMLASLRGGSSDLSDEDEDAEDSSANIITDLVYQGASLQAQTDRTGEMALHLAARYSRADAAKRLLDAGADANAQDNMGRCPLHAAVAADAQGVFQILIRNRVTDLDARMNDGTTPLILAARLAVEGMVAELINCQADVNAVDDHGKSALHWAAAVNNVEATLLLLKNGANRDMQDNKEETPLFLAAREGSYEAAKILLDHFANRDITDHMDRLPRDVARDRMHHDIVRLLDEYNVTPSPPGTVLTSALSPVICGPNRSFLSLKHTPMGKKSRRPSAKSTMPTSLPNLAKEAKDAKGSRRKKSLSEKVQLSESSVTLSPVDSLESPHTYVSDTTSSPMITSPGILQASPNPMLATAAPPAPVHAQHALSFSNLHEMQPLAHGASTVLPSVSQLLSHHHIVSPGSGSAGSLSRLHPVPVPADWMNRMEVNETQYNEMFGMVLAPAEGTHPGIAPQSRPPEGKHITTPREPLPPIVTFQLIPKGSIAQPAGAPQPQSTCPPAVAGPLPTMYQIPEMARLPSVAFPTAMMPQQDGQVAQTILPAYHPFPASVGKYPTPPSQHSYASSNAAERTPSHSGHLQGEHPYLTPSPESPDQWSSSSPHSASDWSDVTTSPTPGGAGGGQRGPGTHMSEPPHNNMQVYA
Chain of Torsin-1A-interacting protein 2 (Homo sapiens) (Q8NFQ8 whole entry, looked up): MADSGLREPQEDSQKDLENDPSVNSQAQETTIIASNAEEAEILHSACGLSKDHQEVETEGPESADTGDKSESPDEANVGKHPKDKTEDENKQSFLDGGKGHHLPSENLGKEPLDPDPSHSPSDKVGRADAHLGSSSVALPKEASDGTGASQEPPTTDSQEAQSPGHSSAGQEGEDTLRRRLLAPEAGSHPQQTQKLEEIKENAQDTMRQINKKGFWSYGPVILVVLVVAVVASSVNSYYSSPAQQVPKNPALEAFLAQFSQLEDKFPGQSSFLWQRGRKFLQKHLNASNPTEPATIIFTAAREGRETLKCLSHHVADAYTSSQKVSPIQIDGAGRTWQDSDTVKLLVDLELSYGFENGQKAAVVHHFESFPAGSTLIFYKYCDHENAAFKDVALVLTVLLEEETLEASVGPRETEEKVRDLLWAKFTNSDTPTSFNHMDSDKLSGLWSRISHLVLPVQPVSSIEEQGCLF

| SMILES | composite z-score [1] | composite z-score [2] | composite z-score [3] | composite z-score [4] | composite z-score [5] | composite z-score [6] | composite z-score [7] | z-score [8] | composite z-score [9] | composite z-score [10] | composite z-score [11] | z-score [12] | z-score [13] | z-score [14] | composite z-score [15] | z-score [16] | composite z-score [17] | composite z-score [18] | composite z-score [19] | composite z-score [20] |
| --- | --- | --- | --- | --- | --- | --- | --- | --- | --- | --- | --- | --- | --- | --- | --- | --- | --- | --- | --- | --- |
| CCOC(=O)[C@H](Cc1ccccc1)NC(=O)CCC1CC(OC(=O)NCc2cccc3ccccc23)CC2(CCCC(COC(=O)NCCOc3ccccc3)O2)O1 (stereo not given in full) | -0.591 | 0.618 | -0.105 | 0.133 | 0.863 | 0.972 | 0.898 | 0.688 (inactive) | 0.214 | 0.204 | 1.57 | -0.851 (inactive) | -0.421 (inactive) | -0.792 (inactive) | 3.18 | -0.325 (inactive) | -0.122 | 0.734 | 1.12 | -0.0828 |
| Cc1ccc2[nH]c3nc(CCCn4ccnc4-c4ccccc4)nnc3c2c1 | -0.172 | 0.616 | -0.119 | 0.247 | 1.63 | 0.742 | 1.12 | 0.921 (inactive) | 0.26 | 0.0274 | 0.842 | 0.324 (inactive) | 0.0855 (inactive) | -0.425 (inactive) | 1.38 | 1.13 (inactive) | 0.504 | 0.385 | 1.12 | -0.009 |
| C#CCCCON=C1C[C@@H](O)[C@@H](O)[C@@H]2[C@@H]3C(=O)N(C[C@@H]4CCCO4)C(=O)[C@@H]3CC[C@H]12 | -0.444 | 0.368 | -0.168 | 0.188 | 0.53 | 0.43 | 0.475 | 0.164 (inactive) | 0.0653 | -0.353 | 0.81 | 0.426 (inactive) | 0.775 (inactive) | 0.749 (inactive) | 1.22 | 0.397 (inactive) | -0.134 | 0.463 | 0.607 | -0.0828 |
| CC=CC1=C(CO)[C@H](O)[C@H]2O[C@H]2[C@@H]1O | -0.267 | 0.112 | -0.0425 | 0.192 | 0.486 | -0.356 | 0.592 | 0.746 (inactive) | 0.133 | 0.154 | 0.028 | 0.285 (inactive) | 1.03 (inactive) | -0.258 (inactive) | 0.0048 | 0.712 (inactive) | -0.221 | 0.59 | 0.429 | -0.128 |
| O=C1C2=CC[C@H]3C(=O)N(C4CCCCC4)C(=O)[C@H]3[C@H]2[C@H](O)[C@@H]2O[C@H]12 | -0.115 | -2.14 | -0.162 | -0.179 | -0.423 | -0.0738 | -0.515 | 11.5 (active) | -0.5 | -0.164 | -0.642 | -0.163 (inactive) | -6.78 (inactive) | -1.25 (inactive) | 0.821 | -0.391 (inactive) | -0.196 | -0.725 | -1.63 | -0.0389 |
| CO[C@@H]1COC(=O)CC=C[C@H](C)[C@H](OC)COC(=O)[C@@H]2CCCN2C(=O)CC=C[C@H]1C | -0.811 | 1.74 | -0.196 | 0.0967 | -0.271 | -0.285 | 0.158 | -0.331 (inactive) | 0.0991 | -0.166 | 0.684 | 0.0396 (inactive) | -0.719 (inactive) | -0.249 (inactive) | -0.722 | 0.127 (inactive) | -0.225 | 1.78 | -0.128 | 0.153 |
| O=C1C[C@@H](O)[C@@H](O)[C@@H]2[C@@H]3C(=O)N(C4CCCCC4)C(=O)[C@@H]3CC[C@@H]12 | -0.371 | 0.159 | -0.0113 | 0.394 | 0.334 | 1.05 | 0.546 | 0.129 (inactive) | 0.0535 | -0.0237 | 0.607 | 0.93 (inactive) | -0.509 (inactive) | -0.149 (inactive) | 0.905 | 0.536 (inactive) | -0.137 | 0.354 | 0.57 | -0.0921 |
| CC(=O)OC[C@H]1O[C@@H](ON=C(C)CCN2CCCCc3nc(C)c(C)cc32)[C@H](OC(C)=O)[C@@H](OC(C)=O)[C@@H]1OC(C)=O | -0.587 | 0.515 | -0.0801 | 0.751 | 1 | 0.853 | 1.16 | 0.694 (inactive) | 0.551 | 0.0881 | 1.53 | -0.61 (inactive) | -0.149 (inactive) | -0.175 (inactive) | 1.07 | -0.871 (inactive) | -0.0179 | 0.708 | 0.927 | 0.145 |
| COC(=O)[C@H](C)NC(=O)CCC1CC(OC(=O)NCCc2ccc(F)cc2)CC2(CCCC(COC(=O)NCc3ccccc3)O2)O1 (stereo not given in full) | -0.749 | -0.126 | 0.0002 | 0.677 | 1.06 | 0.648 | 0.964 | 1.61 (inactive) | 0.65 | -0.305 | 1.53 | 0.59 (inactive) | 1.04 (inactive) | 0.932 (inactive) | 1.92 | -0.755 (inactive) | -0.0898 | 0.55 | 1.1 | -0.0314 |
| C#CCCCON=C1C[C@@H](O)[C@@H](O)[C@@H]2[C@@H]3C(=O)N(CC)C(=O)[C@@H]3CC[C@H]12 | -0.281 | 0.368 | -0.0885 | 0.236 | 0.03 | 1.16 | 0.528 | -0.234 (inactive) | 0.0594 | -0.128 | 1.37 | -0.276 (inactive) | -0.26 (inactive) | -0.247 (inactive) | 2.11 | 0.216 (inactive) | -0.25 | 0.726 | 0.348 | -0.174 |
